Each structure is given as a SMILES string. A number with no mark means an inactive call. Inconclusive results are not listed. Calls of active or inactive are those of the source. The call rests on the fitted dose curve.

Assay [1] has as its target Acetylcholinesterase (Homo sapiens) (UniProt P22303). The assay is described as follows: Acetylcholinesterase (AChE) small molecule antagonists: colormetric cell-based qHTS assay (AID 1347395). Further: nearly all actives have a fitted effect of over 30% in size. Further: potency means the concentration at half of the fitted maximal effect. Particulars: SH-SY5Y cells AChE activity, colorimetric (Ellman); series mostly up to 115 µM. The procedure, abridged:
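Homogeneous whole-cell format. SH-SY5Y cells seeded overnight, dosed with compound (30 min, 37 C, 5% CO2), then given DTNB/acetylthiocholine cocktail for 90 min at 37 C; colorimetric signal.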
On the technique in general: Quantitative high-throughput screening tests each substance at several concentrations.

The target is the same in assay [2]. As to the kind of experiment: Acetylcholinesterase (AChE) small molecule antagonists: enzyme-based qHTS assay with human liver microsomes (AID 1347399). Further: nearly all actives have a fitted effect of over 60% in size. Particulars: Potency: qHTS inhibition; outcome: qHTS inhibition; series mostly up to 115 µM. The procedure, abridged: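 Recombinant human AChE (50 mU/mL in the enzyme mix) and human liver microsomes (0.25 mg/mL final) were preincubated with compound and NADPH (0.25 mg/mL final) for 30 min at 37 C. Acetylthiocholine/DTNB was then added; thiocholine was read colorimetrically after 10 min at room temperature.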

Assay [3] shares this target. As to the kind of experiment: Acetylcholinesterase (AChE) small molecule antagonists: fluorescence cell-based qHTS assay (AID 1347398). Further: nearly all actives have a fitted effect of over 50% in size. Further: potency means the concentration at half of the fitted maximal effect. Particulars: SH-SY5Y cells; Potency: AChE activity; outcome: AChE activity; series mostly up to 115 µM. Put shortly: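 Cellular AChE activity read as thiocholine from acetylthiocholine hydrolysis, detected by Thiolite Green fluorescence at 490/520 nm after 40 min at room temperature. Compounds were pre-incubated 30 min at 37 C on adherent SH-SY5Y cells.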

For assay [4] the target is unchanged. The assay is described as follows: Acetylcholinesterase (AChE) small molecule antagonists: enzyme-based qHTS assay (AID 1347397). Further: nearly all actives have a fitted effect of over 55% in size. Further: potency means the concentration at half of the fitted maximal effect. The settings on record: Potency: AChE enzyme activity inhibition; outcome: AChE enzyme activity inhibition; series mostly up to 115 µM. The procedure, abridged:
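Colorimetric DTNB readout of acetylthiocholine hydrolysis, 10 min at room temperature, after 30 min room-temperature exposure of 50 mU/mL recombinant human enzyme to compound; DMSO vehicle control.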
On the % scale 0 is the no-effect control and ±100 the full control effect.

Acetylcholinesterase (Homo sapiens), sequence (P22303 whole entry, looked up): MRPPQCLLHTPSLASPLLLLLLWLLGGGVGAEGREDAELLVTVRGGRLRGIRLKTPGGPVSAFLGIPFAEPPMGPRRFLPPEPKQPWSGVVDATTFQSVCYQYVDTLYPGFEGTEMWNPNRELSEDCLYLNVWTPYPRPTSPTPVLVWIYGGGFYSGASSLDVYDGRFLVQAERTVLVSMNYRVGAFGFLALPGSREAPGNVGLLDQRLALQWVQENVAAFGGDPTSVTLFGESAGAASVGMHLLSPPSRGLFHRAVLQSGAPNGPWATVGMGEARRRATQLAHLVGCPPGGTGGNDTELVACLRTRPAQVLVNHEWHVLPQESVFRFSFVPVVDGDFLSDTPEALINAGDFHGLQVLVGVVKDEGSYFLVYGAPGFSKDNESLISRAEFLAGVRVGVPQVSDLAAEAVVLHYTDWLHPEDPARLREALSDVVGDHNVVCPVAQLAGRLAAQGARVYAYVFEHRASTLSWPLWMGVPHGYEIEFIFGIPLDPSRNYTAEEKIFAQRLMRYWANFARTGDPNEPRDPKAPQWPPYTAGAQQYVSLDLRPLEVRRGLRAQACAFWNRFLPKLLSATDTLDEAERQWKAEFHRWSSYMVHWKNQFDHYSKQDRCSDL

`CCOC(=O)c1ccc(NC(=O)CN2CCCCC2)cc1`: the Potency in assay [1] is 30.9 µM (active). Also, the Potency result in assay [2] was “inactive”.
For the molecule `CCN(Cc1cccc(S(=O)(=O)O)c1)c1ccc(C(=C2C=CC(=[N+](CC)Cc3cccc(S(=O)(=O)[O-])c3)C=C2)c2ccccc2)cc1`, the Potency result in assay [1] and in assay [2] was “inactive” throughout.
For the molecule `OCCCC1CCCCC1`, the Potency result in assay [1], in assay [3] and in assay [2] was “inactive” each time.
In the case of `CC(=O)[C@H]1[C@H](C#N)C[C@H]2[C@@H]3CC=C4C[C@@H](O)CC[C@]4(C)[C@H]3CC[C@@]21C`, the Potency entry in assay [1], in assay [3] and in assay [2] was “inactive” in each case.
For `CCOc1nc2cccc(C(=O)OC(C)OC(=O)OC3CCCCC3)c2n1Cc1ccc(-c2ccccc2-c2nn[nH]n2)cc1` (stereo not given), the Potency result in assay [1], in assay [3] and in assay [2] was “inactive” throughout.
Take `CCCCCCCCCC[N+](C)(CCCCCCCCCC)CCC[Si](OC)(OC)OC`: the Potency result in assay [1] and in assay [2] was “inactive” throughout.
Take `Cc1ccc2c(c1)OCC(=O)CO2`: the Potency in assay [1] is 35.6 µM (active). Moreover, the Potency entry in assay [2] was “inactive”.
`S=C([S-])NCCNC(=S)[S-].[Mn+2]`: the Potency entry in assay [4] and in assay [2] was “inactive” throughout. Besides, the Potency in assay [3] is 39.9 µM (active).
Turning to `COc1cccc(OC)c1`, the Potency result in assay [4], in assay [3] and in assay [2] was “inactive” in each case.
As to `Cc1cc(O)ccc1N`, the Potency entry in assay [4] is “inactive”.
As to `CC(=O)Oc1cc2c(s1)CCN(C(C(=O)C1CC1)c1ccccc1F)C2` (stereo not given), the Potency result in assay [4], in assay [3] and in assay [2] was “inactive” throughout.
Regarding `O=C(O)c1cccc(Cl)n1`, the Potency result in assay [4], in assay [3] and in assay [2] was “inactive” each time.
For the molecule `CCc1cc(Cc2cc(CC)c(N)c(CC)c2)cc(CC)c1N`, the Potency entry in assay [4], in assay [3] and in assay [2] was “inactive” throughout.
In the case of `CCCCNC1CC(C)(C)NC(C)(C)C1`, the Potency result in assay [4], in assay [3] and in assay [2] was “inactive” throughout.
Take `Clc1nnc(Cl)c2ccccc12`: the Potency result in assay [4], in assay [3] and in assay [2] was “inactive” each time.
As to `CCCC[N+](C)(CCCC)CCCC`, the Potency result in assay [4], in assay [3] and in assay [2] was “inactive” throughout.
In the case of `Nc1nc(N)nc(-c2cc(Cl)ccc2Cl)n1`, the Potency result in assay [4], in assay [3] and in assay [2] was “inactive” each time.
Take `Cc1[nH]c(=O)c(C#N)cc1-c1ccncc1`: the Potency result in assay [4], in assay [3] and in assay [2] was “inactive” each time.
As to `CC(C)(C)c1ccccc1`, the Potency entry in assay [4], in assay [3] and in assay [2] was “inactive” in each case.
In the case of `CCCCCCCC[P+](CCCCCCCC)(CCCCCCCC)CCCCCCCC`, the Potency in assay [4] was 22.3 µM (active); in assay [3], 62.9 µM (active). Also, the Potency result in assay [2] was “inactive”.
Consider `COc1cc2nc(N3CCN(C(=O)c4ccco4)CC3)nc(N)c2cc1OC`, for which the activity change, negative = inhibition in assay [4] was -11.6% [at 23.6 µM]; in assay [3], -22.9% [at 23.8 µM].
Consider `CC1COc2ccccc2N1` (stereo not given), for which the Potency result in assay [4], in assay [3] and in assay [2] was “inactive” throughout.
`OCCCCCCO`: the Potency entry in assay [4], in assay [3] and in assay [2] was “inactive” in each case.
In the case of `Cc1oncc1C(=O)Nc1ccc(C(F)(F)F)cc1`, the Potency entry in assay [4] and in assay [3] was “inactive” throughout.
With `CCN(CC)c1ccc2c(c1)Oc1cc(N(CC)CC)ccc1C21OC(=O)c2ccccc21`, in assay [4], the Potency result was “inactive”.
`CCN1CCC[C@H]1CNC(=O)c1cc(S(N)(=O)=O)ccc1OC`: the Potency entry in assay [4], in assay [3] and in assay [2] was “inactive” throughout.
Take `COc1ccc(-c2cc(=O)c3c(O)cc(O[C@@H]4O[C@H](CO[C@@H]5O[C@@H](C)[C@H](O)[C@@H](O)[C@H]5O)[C@@H](O)[C@H](O)[C@H]4O)cc3o2)cc1O`: the Potency entry in assay [4], in assay [3] and in assay [2] was “inactive” in each case.
With `Cn1c(N)c(N=O)c(=O)n(C)c1=O`, the Potency entry in assay [4], in assay [3] and in assay [2] was “inactive” in each case.
On to `CCC(C)(Oc1ccc(C2(c3ccc(OC(C)(CC)C(=O)O)cc3)CCCCC2)cc1)C(=O)O` (stereo not given), for which the Potency result in assay [4] and in assay [3] was “inactive” each time.
`Cc1ccc(C(=O)C(C)CN2CCCCC2)cc1` (stereo not given): the Potency result in assay [4] was “inactive”.
For `CCCC(C)C(O)CC` (stereo not given), the Potency result in assay [4], in assay [3] and in assay [2] was “inactive” throughout.
Consider `CC(C)CCOC(=O)CC(C)C`, for which the Potency result in assay [4], in assay [3] and in assay [2] was “inactive” throughout.
For `CCCCCC(=O)CC`, the Potency result in assay [4], in assay [3] and in assay [2] was “inactive” throughout.
As to `Nc1ccc(S(=O)(=O)Nc2ccccc2)cc1`, the Potency result in assay [4], in assay [3] and in assay [2] was “inactive” throughout.
In the case of `Nc1cnn([C@@H]2O[C@H](CO)[C@@H](O)[C@H]2O)c(=O)n1`, the Potency result in assay [4], in assay [3] and in assay [2] was “inactive” throughout.
As to `COc1cccc2c1C(=O)c1c(O)c3c(c(O)c1C2=O)C[C@@](O)(C(=O)CO)C[C@@H]3O[C@H]1C[C@H](N)[C@H](O[C@@H]2CCCCO2)[C@H](C)O1`, the Potency entry in assay [4], in assay [3] and in assay [2] was “inactive” in each case.
As for `COC(=O)c1cc(Cl)ccc1OC`, the Potency result in assay [4] and in assay [3] was “inactive” throughout.
With `CC(C(=O)O)c1ccc(C(=O)c2ccccc2)s1` (stereo not given), the Potency result in assay [4], in assay [3] and in assay [2] was “inactive” throughout.
On to `Cc1ccc(O)c([C@H](CCN(C(C)C)C(C)C)c2ccccc2)c1`, for which the Potency entry in assay [4] is “inactive”.
`C#C[C@]1(OC(C)=O)CC[C@H]2[C@@H]3CCC4=C/C(=N/O)CC[C@@H]4[C@H]3CC[C@@]21CC`: the Potency entry in assay [4] and in assay [3] was “inactive” throughout.
As for `O=c1[nH]cnc2ccccc12`, the Potency entry in assay [4], in assay [3] and in assay [2] was “inactive” throughout.
`CCC(CN)=C(c1ccccc1)c1ccccc1`: the Potency entry in assay [4], in assay [3] and in assay [2] was “inactive” each time.
For the molecule `CCCCOC(=O)CC`, the Potency entry in assay [4], in assay [3] and in assay [2] was “inactive” in each case.
For the molecule `[Cl][Pt-2]([Cl])([Cl])[Cl]`, the Potency in assay [4] is 17.9 µM (active); in assay [3], 35.7 µM (active).
`O=P(O)(O)OCC(O)CO` (stereo not given): the Potency result in assay [4], in assay [3] and in assay [2] was “inactive” in each case.
Take `O=C1CC[C@H](C(=O)N2CCCCC2)N1`: the Potency result in assay [4], in assay [3] and in assay [2] was “inactive” in each case.
Turning to `CCN1CCCC1CNC(=O)c1cc(S(=O)(=O)CC)c(N)cc1OC` (stereo not given), the values for the Potency in assay [4] and in assay [3] were 15.5 µM (active) and 13.8 µM (active), respectively.
Take `CN1CCC(=C2c3ccccc3CC(=O)c3sccc32)CC1`: the Potency entry in assay [4], in assay [3] and in assay [2] was “inactive” each time.

Values taken from PubChem BioAssay (Tox21).
